# Test results taken from PubChem BioAssay.
# The source made the active and inactive calls.
# How the values were obtained:
# [1] = small molecules captured by biotinylated probe aFSTL3 – biochemical, small-molecule microarray, fluorescence 635/667, stem cell growth factor project, primary screen (AID 1064); conditions: higher = more signal;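 note: measures binding of the biotinylated anti-FSTL3 antibody to printed compounds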
# [2] = binders from COS7 lysate, DM2A8 probe, primary screen, torsin A project, cell lysate, small-molecule microarray, fluorescence 635/667 (AID 1065); conditions: higher = more signal, COS7 lysate expressing mutant human TOR1A
# [3] = small molecules captured by biotinylated probe aFGF2 – biochemical, small-molecule microarray, fluorescence 635/667, stem cell growth factor project, primary screen (AID 1067); conditions: higher = more signal;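 note: measures binding of biotinylated aFGF2 protein to printed compounds on slides; z-score merges feature fluorescence and signal-to-noise across triplicate slides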
# [4] = small molecules captured by biotinylated probe aFGF10 – biochemical, small-molecule microarray, fluorescence 635/667, stem cell growth factor project, primary screen (AID 1071); conditions: higher = more signal;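 note: score merges 667 nm spot intensity and signal to noise from triplicate slides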
# [5] = target: Neurogenic locus notch homolog protein 2 (Homo sapiens) (UniProt Q04721); experiment: small molecules binding Notch2 protein – biochemical, small-molecule microarray, 635 nm fluorescence, stem cell growth factors, primary screen (AID 1073); conditions: higher = more signal
# [6] = target: Pro-neuregulin-1, membrane-bound isoform (Homo sapiens) (UniProt Q02297); experiment: small molecules binding neuregulin-1 protein – biochemical, small-molecule microarray, fluorescence 635/667, psychiatric disease protein project, primary screen (AID 1075); conditions: NRG1 binding, 635 nm fluorescence, higher = more signal;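 note: score combines 667 nm spot fluorescence with signal to noise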
# Sequence of Pro-neuregulin-1, membrane-bound isoform (Homo sapiens) (Q02297 whole entry, looked up, the tested form may be a part, canonical isoform): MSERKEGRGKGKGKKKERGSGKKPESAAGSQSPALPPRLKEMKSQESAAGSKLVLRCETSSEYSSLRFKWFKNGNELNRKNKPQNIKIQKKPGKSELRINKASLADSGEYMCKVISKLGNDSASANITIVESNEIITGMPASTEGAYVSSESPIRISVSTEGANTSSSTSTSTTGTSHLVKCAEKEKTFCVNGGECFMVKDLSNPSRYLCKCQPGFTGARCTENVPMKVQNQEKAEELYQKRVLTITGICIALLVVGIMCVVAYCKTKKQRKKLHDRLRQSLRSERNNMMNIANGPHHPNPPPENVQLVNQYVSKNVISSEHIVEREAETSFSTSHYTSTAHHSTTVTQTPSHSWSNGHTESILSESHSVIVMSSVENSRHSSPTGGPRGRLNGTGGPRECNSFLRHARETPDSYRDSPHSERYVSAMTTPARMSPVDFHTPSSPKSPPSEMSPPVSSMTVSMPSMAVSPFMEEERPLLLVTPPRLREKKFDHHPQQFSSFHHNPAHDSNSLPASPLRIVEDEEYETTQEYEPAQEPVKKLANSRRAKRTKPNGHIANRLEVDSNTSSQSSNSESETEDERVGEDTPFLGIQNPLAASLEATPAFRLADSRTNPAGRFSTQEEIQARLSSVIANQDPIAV
# [7] = system: Neuregulin-1 EGF-like domain; experiment: small molecules binding NRG1 EGF domain – biochemical, small-molecule microarray, 635 nm fluorescence, primary screen (AID 1081); conditions: higher = more signal;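 note: binding of the protein to compounds printed on small-molecule microarray slides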
# [8] = FRG1 expression reporter modulators in myotubes – cell-based, C2C12 myotubes, firefly/Renilla luciferase, luminescence, FRG1 inhibition for FSHD, primary screen (AID 1084); conditions: FRG1 promoter luciferase, higher = more signal, called active from +8 up or from −8 down
# [9] = small molecules captured by biotinylated probe aFST – biochemical, small-molecule microarray, fluorescence 635/667, stem cell growth factor project, primary screen (AID 1086); conditions: higher = more signal;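 note: score merges 667 nm fluorescence with signal-to-noise of each printed compound spot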
# [10] = binders of probe aHhip on microarray, primary screen, stem cell growth factor project, biochemical, small-molecule microarray, fluorescence 635/667 (AID 1087); conditions: higher = more signal;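 note: score merges spot fluorescence at 667nm with spot signal to noise ratio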
# [11] = system: PRMT1 (protein arginine N-methyltransferase 1); experiment: small molecules binding arginine methyltransferase PRMT1 – biochemical, small-molecule microarray, 635 nm fluorescence, primary screen (AID 1088); conditions: higher = more signal;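 note: binding of Prmt1 protein to compounds spotted on small-molecule microarray slides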
# [12] = growth effects on S. cerevisiae YJM789 – YJM789 clinical isolate, OD600, 24 h, basal, primary screen (AID 1089); conditions: higher = more signal, called active from +8 up or from −8 down;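 note: growth of clinical yeast isolate S. cerevisiae YJM 789 seeded 1000 cells per well; test concentration not given here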
# [13] = S. pombe growth modifiers, basal conditions – strain 972, OD600, 24 h, no modulator, primary screen (AID 1090);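 note: basal condition with compound alone and no growth modifier present; test concentration not given here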; conditions: S. pombe 972 growth, higher = more signal, called active from +8 up or from −8 down
# [14] = budding yeast growth modifiers under rapamycin – strain BY4716, OD600, 96 h, primary screen (AID 1091); note: test concentration not given here; conditions: S. cerevisiae BY4716 + rapamycin, higher = more signal, called active from +8 up or from −8 down
# [15] = target: Torsin-1A-interacting protein 2 (Homo sapiens) (UniProt Q8NFQ8); experiment: small molecules binding lysate-expressed LULL1 – cell lysate, human LULL1 lysate, 635/667 nm fluorescence, primary screen (AID 1092); conditions: small-molecule microarray, hLULL1 lysate binding, 635 nm fluorescence; higher = more signal;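 note: probe is lysate of COS7 cells overexpressing human LULL1; score merges per-feature 667 nm fluorescence with signal-to-noise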
# Sequence of Torsin-1A-interacting protein 2 (Homo sapiens) (Q8NFQ8 whole entry, looked up): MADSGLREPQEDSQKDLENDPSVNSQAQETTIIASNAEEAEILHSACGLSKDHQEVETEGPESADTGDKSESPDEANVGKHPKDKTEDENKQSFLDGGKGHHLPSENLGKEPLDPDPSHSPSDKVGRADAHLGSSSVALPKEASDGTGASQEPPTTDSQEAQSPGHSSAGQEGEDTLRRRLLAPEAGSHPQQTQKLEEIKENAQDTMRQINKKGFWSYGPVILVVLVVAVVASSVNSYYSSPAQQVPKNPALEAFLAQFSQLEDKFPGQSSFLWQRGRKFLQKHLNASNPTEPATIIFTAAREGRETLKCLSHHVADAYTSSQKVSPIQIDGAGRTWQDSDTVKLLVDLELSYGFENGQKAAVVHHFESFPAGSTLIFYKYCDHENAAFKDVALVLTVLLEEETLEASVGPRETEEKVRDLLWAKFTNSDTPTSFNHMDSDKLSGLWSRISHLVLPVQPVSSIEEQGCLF
# [16] = optical density change of DRC41 E. coli – strain DRC41, OD650, 24 h, E. coli filamentation project, primary screen (AID 1093);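 note: MC1000 strain lacking acrAB efflux and sulA so SOS filamentation is blocked; test concentration not given here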; conditions: E. coli DRC41 growth, higher = more signal, called active from +8 up or from −8 down
# [17] = probe aLefty2 binding to arrayed compounds – biochemical, biotinylated probe, 635/667 nm fluorescence, primary screen (AID 1094); conditions: small-molecule microarray, higher = more signal;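 note: score merges spot fluorescence near 667 nm with spot signal-to-noise ratio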
# [18] = system: Noggin (protein binding on small-molecule microarray); experiment: small molecules binding Noggin protein – biochemical, 635/667 nm fluorescence, primary screen (AID 1095); conditions: 635 nm fluorescence, higher = more signal;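 note: score merges 667 nm feature fluorescence with signal to noise over triplicate slides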
# [19] = target: Neurogenic locus notch homolog protein 3 (Homo sapiens) (UniProt Q9UM47); experiment: small molecules binding NOTCH3 protein – biochemical, 635/667 nm fluorescence, primary screen (AID 1096); conditions: small-molecule microarray, 635 nm fluorescence, higher = more signal
# Sequence of Neurogenic locus notch homolog protein 3 (Homo sapiens) (Q9UM47 whole entry, looked up): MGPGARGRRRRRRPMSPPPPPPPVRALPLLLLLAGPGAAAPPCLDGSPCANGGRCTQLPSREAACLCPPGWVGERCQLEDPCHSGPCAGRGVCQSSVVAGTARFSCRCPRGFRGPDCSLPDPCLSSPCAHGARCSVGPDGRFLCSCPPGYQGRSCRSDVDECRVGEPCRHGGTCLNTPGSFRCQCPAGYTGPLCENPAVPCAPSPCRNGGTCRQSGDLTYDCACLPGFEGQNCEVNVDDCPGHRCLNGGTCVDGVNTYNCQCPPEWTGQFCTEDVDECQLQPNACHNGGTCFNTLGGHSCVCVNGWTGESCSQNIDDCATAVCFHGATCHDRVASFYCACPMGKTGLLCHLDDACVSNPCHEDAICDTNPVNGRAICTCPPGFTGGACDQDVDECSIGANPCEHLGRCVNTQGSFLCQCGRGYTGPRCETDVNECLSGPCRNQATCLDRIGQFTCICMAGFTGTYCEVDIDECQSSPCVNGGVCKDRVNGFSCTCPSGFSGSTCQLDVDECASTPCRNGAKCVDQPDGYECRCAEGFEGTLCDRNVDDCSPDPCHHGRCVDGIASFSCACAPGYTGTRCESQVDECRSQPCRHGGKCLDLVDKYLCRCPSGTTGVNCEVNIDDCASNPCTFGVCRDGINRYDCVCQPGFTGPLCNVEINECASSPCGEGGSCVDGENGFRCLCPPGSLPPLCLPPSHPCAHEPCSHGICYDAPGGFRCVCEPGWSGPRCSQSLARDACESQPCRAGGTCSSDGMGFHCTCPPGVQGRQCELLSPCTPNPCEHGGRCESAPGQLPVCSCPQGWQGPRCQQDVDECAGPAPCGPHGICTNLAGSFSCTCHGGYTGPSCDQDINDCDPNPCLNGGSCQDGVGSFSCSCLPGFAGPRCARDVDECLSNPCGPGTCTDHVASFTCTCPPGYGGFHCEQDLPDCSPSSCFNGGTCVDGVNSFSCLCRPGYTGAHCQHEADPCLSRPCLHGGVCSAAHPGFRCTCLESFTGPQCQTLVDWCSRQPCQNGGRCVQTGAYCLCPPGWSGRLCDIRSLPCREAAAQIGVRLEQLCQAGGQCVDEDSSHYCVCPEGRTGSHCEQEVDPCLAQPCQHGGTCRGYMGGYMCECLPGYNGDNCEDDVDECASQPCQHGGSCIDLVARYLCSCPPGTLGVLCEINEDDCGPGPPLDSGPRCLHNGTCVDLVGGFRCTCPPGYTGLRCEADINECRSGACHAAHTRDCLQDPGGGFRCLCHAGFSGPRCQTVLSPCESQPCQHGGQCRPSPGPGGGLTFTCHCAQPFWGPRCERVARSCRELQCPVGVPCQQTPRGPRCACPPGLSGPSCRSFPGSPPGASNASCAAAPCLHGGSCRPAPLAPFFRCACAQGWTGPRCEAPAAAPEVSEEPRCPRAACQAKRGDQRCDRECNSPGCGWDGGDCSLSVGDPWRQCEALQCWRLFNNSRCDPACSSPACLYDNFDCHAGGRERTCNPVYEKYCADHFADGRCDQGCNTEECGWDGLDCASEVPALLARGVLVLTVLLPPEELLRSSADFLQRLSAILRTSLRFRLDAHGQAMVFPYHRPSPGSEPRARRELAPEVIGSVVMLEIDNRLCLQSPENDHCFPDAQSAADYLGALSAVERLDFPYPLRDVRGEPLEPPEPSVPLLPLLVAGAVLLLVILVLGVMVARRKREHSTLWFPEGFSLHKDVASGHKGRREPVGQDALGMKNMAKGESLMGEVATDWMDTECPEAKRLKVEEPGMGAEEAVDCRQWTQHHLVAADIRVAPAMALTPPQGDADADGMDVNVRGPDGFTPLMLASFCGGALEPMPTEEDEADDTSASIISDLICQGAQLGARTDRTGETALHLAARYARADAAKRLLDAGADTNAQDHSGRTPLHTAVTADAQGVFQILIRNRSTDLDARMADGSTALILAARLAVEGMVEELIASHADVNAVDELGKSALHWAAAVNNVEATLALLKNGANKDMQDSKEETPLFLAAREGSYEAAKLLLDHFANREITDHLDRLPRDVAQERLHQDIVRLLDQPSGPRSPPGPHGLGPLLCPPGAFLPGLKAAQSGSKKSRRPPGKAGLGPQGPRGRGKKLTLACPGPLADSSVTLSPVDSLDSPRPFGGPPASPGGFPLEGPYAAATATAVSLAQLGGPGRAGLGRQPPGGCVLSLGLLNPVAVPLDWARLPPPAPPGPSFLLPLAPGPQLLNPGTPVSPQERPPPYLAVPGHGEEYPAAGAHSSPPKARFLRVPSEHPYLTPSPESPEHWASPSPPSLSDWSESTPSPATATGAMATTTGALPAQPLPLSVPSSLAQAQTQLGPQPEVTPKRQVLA
# [20] = probe aEGFR binding to arrayed compounds – biochemical, biotinylated probe, 635/667 nm fluorescence, primary screen (AID 1097); conditions: small-molecule microarray, higher = more signal;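 note: probe is a biotinylated anti-EGFR antibody binding compounds printed on slides; score combines fluorescence near 667 nm and signal to noise of each spot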
Structure (SMILES),composite z-score [1],composite z-score [2],composite z-score [3],composite z-score [4],composite z-score [5],composite z-score [6],composite z-score [7],z-score [8],composite z-score [9],composite z-score [10],composite z-score [11],z-score [12],z-score [13],z-score [14],composite z-score [15],z-score [16],composite z-score [17],composite z-score [18],composite z-score [19],composite z-score [20]
COC(=O)c1cccc([C@H]2OC(=CC(=O)OC(C)C)C[C@@H](c3cccc(C(=O)OC)c3)O2)c1,-0.3,2.67,0.357,1.14,1.08,1.4,1.12,0.946 (inactive),0.902,-0.289,1.55,-0.132 (inactive),-2.24 (inactive),-1.39 (inactive),3.6,-0.259 (inactive),0.272,1.22,0.974,0.0297
C=CCN1C(=O)[C@@]2(O[C@@H](CCn3cc([C@H](O)c4ccccc4)nn3)[C@H]([Si](C)(C)c3ccc(OC)cc3)[C@H]2C)c2cc(N3C(=O)c4cccc5cccc3c45)ccc21,0.241,-0.477,-0.151,-0.215,-0.902,0.548,0.482,-1.04 (inactive),-0.365,-0.271,0.183,0.584 (inactive),1.18 (inactive),1.31 (inactive),1.5,-0.76 (inactive),-0.189,-0.684,-0.193,-0.199
CC(C)C(=C=CC[C@H](O)c1ccccc1OCCO)C[C@H](O)c1cc(Cl)cc(Cl)c1O,-0.435,0.807,-0.0266,0.742,0.648,1.6,0.889,-0.926 (inactive),0.454,0.0505,1.55,-0.088 (inactive),-2.34 (inactive),-0.16 (inactive),2.71,-0.0708 (inactive),-0.226,0.811,1.03,0.0284
COc1ccccc1CN1C(=O)c2ccccc2[C@](Cc2ccccc2I)(C(=O)NCC(C)C)[C@@H]1c1ccc(CO)cc1,1.21,0.204,-0.0049,-0.452,-0.396,1.2,1.15,-2.55 (inactive),0.0126,0.142,1.33,-0.747 (inactive),-0.652 (inactive),0.0134 (inactive),2.11,2.2 (inactive),0.103,-0.371,0.139,-0.0721
C=CCC(OC(C)=O)[C@@H]1[C@@H](N(Cc2cccc3ccccc23)C(=O)c2ccc(-c3ccccc3)cc2)c2cc(OCCCO)ccc2N1C(=O)Cc1ccc2ccccc2c1 (stereo not given in full),-0.141,0.14,-0.0171,-0.272,0.07,0.022,-0.374,-0.94 (inactive),0.481,-0.134,0.157,-0.616 (inactive),0.072 (inactive),-0.26 (inactive),0.893,-0.741 (inactive),-0.145,-0.109,0.397,-0.112
CN(C)CCCCNC(=O)[C@H]1C[C@H]2C(=O)N3CCC[C@H]3C(=O)N2[C@H]1c1cccc(OCCO)c1,0.429,0.76,-0.0386,0.0348,-0.182,1.94,1.28,3.81 (inactive),0.081,0.565,1.1,0.752 (inactive),1.68 (inactive),0.751 (inactive),3.09,-0.101 (inactive),0.0164,0.866,0.476,-0.0968
NC(=O)NCC#Cc1ccc2c(c1)[C@]1(C(=O)N2)[C@H](c2ccc(OCCO)cc2)N2[C@H](c3ccccc3)[C@H](c3ccccc3)OC(=O)[C@H]2[C@@H]1C(=O)NC[C@H](O)c1ccccc1,-0.142,-0.329,-0.0586,0.029,0.322,0.577,-0.164,-0.0847 (inactive),0.103,-0.134,0.26,2.87 (inactive),1.98 (inactive),3.9 (inactive),0.741,2.55 (inactive),0.0041,0.565,-0.311,-0.141
O=C(NCC(O)CO)[C@@]1(CCS(=O)(=O)c2ccccc2)N=C(c2ccc(OCCCO)cc2)O[C@H]1c1ccccc1 (stereo not given in full),0.715,0.965,0.123,0.223,0.429,1.96,1.33,2.37 (inactive),0.544,0.0302,0.845,-0.717 (inactive),-0.908 (inactive),-0.163 (inactive),3.56,-0.328 (inactive),0.471,-0.562,-0.196,0.144
COc1cc(CO)cc(I)c1O[C@H]1C=C(C(=O)NCCO)C[C@@H](NC2CCCCCC2)[C@@H]1O,-0.606,0.174,-0.0114,0.998,0.618,-0.0274,0.716,0.999 (inactive),-0.0564,-0.0994,1.53,0.543 (inactive),-8.18 (active),-0.397 (inactive),1.86,1.37 (inactive),-0.166,1.22,1.01,-0.0564
COc1cc(OC)c(C(O)C2C=CC3C(=O)N(c4ccccc4)C(=O)C3N2Nc2ccc(C(C)C)cc2)cc1Br (stereo not given),0.108,-0.0919,0.0559,0.774,1.44,1.4,1.28,-2.19 (inactive),1.2,-0.0994,1.48,-0.0401 (inactive),1.09 (inactive),-0.323 (inactive),3.55,0.315 (inactive),0.136,-0.276,1.05,0.582
